Laboratory results published in the supplement of paper PMC10681739.

biological target: T1, ETS1 (UniProt P14921); assay: TF binding intensity (PBM fluorescence), negative control probe (arbitrary fluorescence units); higher = stronger binding
T1 sequence: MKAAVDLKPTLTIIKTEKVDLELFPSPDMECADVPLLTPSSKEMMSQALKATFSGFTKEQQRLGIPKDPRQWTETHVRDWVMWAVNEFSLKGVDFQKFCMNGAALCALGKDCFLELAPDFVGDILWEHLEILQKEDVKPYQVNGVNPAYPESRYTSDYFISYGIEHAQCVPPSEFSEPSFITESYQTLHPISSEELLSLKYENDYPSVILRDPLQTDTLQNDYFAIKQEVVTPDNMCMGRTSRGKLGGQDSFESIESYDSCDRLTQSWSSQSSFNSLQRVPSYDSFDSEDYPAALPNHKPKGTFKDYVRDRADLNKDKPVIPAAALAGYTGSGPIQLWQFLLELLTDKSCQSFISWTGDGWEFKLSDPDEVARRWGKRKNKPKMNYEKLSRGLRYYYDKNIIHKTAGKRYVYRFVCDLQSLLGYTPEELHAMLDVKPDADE
Method: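 gcPBM negative-control 36-bp genomic probes lacking TF binding sites. Each was incubated with recombinant human ETS1 or RUNX1 alone and detected by antibody fluorescence. Values are medians over replicate spots (4 spots for the ETS1-RUNX1 arrays, 3 for the ETS1-ETS1 array). The probes sit in constant array flanks that are not printed.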

Row | Sequence | TF binding intensity
1 | TATTTTCCAAAAGTGGCCACAACAACATCTGCCAAC (protein concentration 1 nM) | 442
2 | TAAATAAATAAACACTTTAGCACATTGACTTTAGAG (protein concentration 10 nM) | 111
3 | GCTGGGAGACAGAGCCAGACACTGTCTCAAAAAAAA (protein concentration 10 nM) | 110
4 | AGAAGCTTGGCTTGGTCTGCGCCTCCTCCCGTGCCT (protein concentration 10 nM) | 101
5 | CCTTGCCAATGTTTGTGTGGAGAGCACACGGGTGCT (protein concentration 10 nM) | 116
6 | GGGGAAAATGAGCACAGGTGTGAAGCAGATCACAGG (protein concentration 10 nM) | 170
7 | AGCAGAGTGTGATGAATGGATTCATATACGGTCTGA (protein concentration 10 nM) | 103
8 | GATATGAGATCAGAATGAGGCTGCATGAGAACAAGT (protein concentration 10 nM) | 112
9 | CTTAGTTCAGTGTAAGGGGCCTGGTTGTTGGATTTT (protein concentration 10 nM) | 119
10 | TTCATAACGTTATACACCACAATGCTAAAAAAATGA (protein concentration 1 nM) | 672
11 | GACCACAGGGACCCATGCCAGTCAGATAAAAATAAC (protein concentration 10 nM) | 141
12 | GCGTTCGAGGGACACTGGACATCTGGTGGCCCTCCA (protein concentration 10 nM) | 93.7
13 | CTGAAATTAACCCAAAGGTTGTGTGTGGACCTCCCT (protein concentration 10 nM) | 109
14 | GGGTGGTGGGGCTTTCTTAGCAGCAAAATGTTCGCG (protein concentration 10 nM) | 223
15 | GTTCCAGGCATTGTACTGAGGGGAGGCCCTCCTGTG (protein concentration 10 nM) | 109
16 | CCACGCTTTGCCAGCACTTTCCCCTGCCTCGTCTGT (protein concentration 10 nM) | 119
17 | TGACCGGCAGGCCCGAAGCCCCCTGGGATGCCTGGC (protein concentration 10 nM) | 105
18 | ACGACTCTTCCCAAGCAGCGGGAGGATCTAGGCCCA (protein concentration 10 nM) | 102
19 | CTCCTAATTCTGCATGCAACACTCTCCAGAGAGCTG (protein concentration 10 nM) | 136
20 | GTTAGAATGCAACCTTTTGACTTATATCTTTTCCCC (protein concentration 10 nM) | 140

Row | Sequence | TF binding intensity
21 | TTTCTTCACACCACAAGCAGAGAGCAGCGAGAGAGA (protein concentration 10 nM) | 136
22 | TCCTTTTGCTATACAGACCCCAGAACTCCTGAATGG (protein concentration 10 nM) | 119
23 | GACATTTCGAGTAAGTGCGGTATACCAGTTAAAAAT (protein concentration 1 nM) | 479
24 | TAGTCCTGGAAAGGTCATGTCAACCCTCCTGCATAT (protein concentration 10 nM) | 115
25 | TATAAGGGGCTTTTCCCCTTTGGCTCAGCACTTCTC (protein concentration 10 nM) | 116
26 | GGCTGGTAGAAATACTGCGGCTAATAAAGGCGTGGA (protein concentration 1 nM) | 425
27 | ATAAAACACAGTGTACAGTGACCTTTTAATCACAAC (protein concentration 10 nM) | 132
28 | CTGTTGTTTGACTTTAGTCATCTCCTACTTTTATAG (protein concentration 10 nM) | 137
29 | GTTTGGCTTTCAGAGTGTGGTTTGGATTCCTAACAG (protein concentration 1 nM) | 450
30 | ATGGCATACTAAGTAGCCACAACATGCAAGATGGAC (protein concentration 1 nM) | 440
31 | CAACGCAGACTACTAACCACTAGAGAATCCCAAGGC (protein concentration 1 nM) | 485
32 | CTCTGCCCAGTTGGTTGTGGCTCTTCATTACTGTGG (protein concentration 1 nM) | 512
33 | ACCTGGGTCTCTGACAGACACCCCAAACTTCAGTTC (protein concentration 10 nM) | 102
34 | GAAGCCAGTGAGCCAGGAGTGCTGATTGGTTAGGGA (protein concentration 10 nM) | 107
35 | AAAACAAACAAACCAAACAACACAACAGAAGTTTTC (protein concentration 10 nM) | 150
36 | CAAAATGCTTAAAAGGTAACTTGACTCTTTGTTTGG (protein concentration 10 nM) | 123
37 | AGTATGAGTTTGAATACACAGAACCTTTCTCATTCT (protein concentration 10 nM) | 106
38 | CAGAGGGGGCCTCTGGGGCAGCGGTGCTGGGAGCGG (protein concentration 10 nM) | 109
39 | ATAATGGAAAGCGAAACCGCAGATTAAGCAGGGACT (protein concentration 1 nM) | 398
40 | AATCCAATGGGGTTTCTGTGTAATTAATAACATCTA (protein concentration 10 nM) | 120
